# About 800 (1.6%) of roughly 50,000 compounds showed an effect of 50% or more. The list comes from a sample in which strong results are over-represented; it also holds similar structures and randomly drawn compounds.
# Biological target: Bcl-2-like protein 10 (Homo sapiens) (UniProt Q9HD36)
# Experiment: TR3 peptide-Bcl-B binding displacers, biochemical primary FP assay, phenotype converters (AID 1240);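 note: 0% = Bcl-B with tracer peptide and DMSO and 100% = tracer peptide lacking Bcl-B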
# Conditions: GST-Bcl-B / FITC-TR3 peptide fluorescence polarization; stronger effect = higher value; compound at 3.75 mg/L
# Chain of Bcl-2-like protein 10 (Homo sapiens) (Q9HD36 whole entry, looked up): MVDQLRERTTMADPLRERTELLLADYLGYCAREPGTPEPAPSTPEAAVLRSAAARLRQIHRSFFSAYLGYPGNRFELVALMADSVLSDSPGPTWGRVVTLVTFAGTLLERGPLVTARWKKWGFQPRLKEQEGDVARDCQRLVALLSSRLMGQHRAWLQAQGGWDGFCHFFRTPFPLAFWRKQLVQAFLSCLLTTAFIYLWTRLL
row,Structure (SMILES),displacement
1,COC(=O)c1ccc(/C=N/NC(=O)CCc2c(C)n[nH]c2C)cc1,4.2%
2,O=C(CCN1C(=O)/C(=C\c2cccs2)SC1=S)Nc1ccc(Cl)cc1,77.4%
3,COc1ccc(CN2CCN(Cc3ccncc3)CC2)c(OC)c1,-16.7%
4,CCOC(=O)C1=C(O)CSC1=Nc1ccc(C)cc1,-15.6%
5,COc1cc(C=C2C(=O)NC(=O)NC2=O)ccc1OCCOc1ccc(C)cc1,32.2%
6,COc1cccc2cc(-c3nc(-c4ccccc4)cs3)c(=O)oc12,7.8%
7,Cc1cc(C=C2C(=O)c3ccccc3C2=O)c(C)n1-c1ccc(N2CCOCC2)cc1,0.7%
8,Cc1ccc(/C=C(\C#N)c2nc(-c3ccc([N+](=O)[O-])cc3)cs2)o1,3.5%
9,Cc1ccc(/C=C(\C#N)c2nn(-c3ccccc3)c(N)c2C#N)cc1,2.5%
10,Oc1ccc(Br)cc1C=NCc1ccco1,3.3%
11,Cc1oc2c(CN3CCN(C)CC3)c(O)ccc2c(=O)c1-c1nc2ccccc2s1,11.7%
12,O=C1NC(=O)N(c2ccccc2)C(=O)/C1=C\c1ccc(Cl)cc1,1.4%
13,O=c1c2ccccc2nc(/C=C/c2ccc3c(c2)OCO3)n1-c1cccc2ccccc12,78.1%
14,CC(C)OC(=O)c1ccc(NC(=O)c2cccc(Br)c2)cc1,69.2%
15,CC(=O)Oc1ccc2c(C)c(C)c(=O)oc2c1,6.4%
16,O=C(Nc1ccc2c(c1)OCCO2)c1cc2ccccc2o1,-6.3%
17,CN(C)/C=C1\C=C2C(=O)c3ccccc3N2C1=O,162%
18,COc1ccc(C(=O)/C=C/Nc2ccccc2F)cc1,5.6%
19,O=C1c2cccc3c(N4CCCCC4)ccc(c23)C(=O)N1CCO,66.1%
20,N#C/C(=N\Nc1ccccc1)c1nc(-c2ccc(F)cc2)cs1,127%
21,O=C(COc1cccc2ccccc12)NCc1cccnc1,8.3%
22,CCC(=O)NC(Nc1ccc(OC)cc1)(C(F)(F)F)C(F)(F)F,-2.7%
23,C=CCN1C(=O)/C(=C\c2cn(CCOc3cccc(OC)c3)c3ccccc23)SC1=S,91.7%

row,Structure (SMILES),displacement
1,Cc1cc(C)cc(N2C(=O)NC(=O)/C(=C\c3ccc(F)cc3)C2=O)c1,7.7%
2,COc1ccc(/C=C/C(=O)NC(C)Cc2ccccc2)cc1OC (centres undefined),-5.6%
3,COC(=O)C1=C(C)N(c2ccccc2F)C(=O)/C1=C\c1sccc1C,7.8%
4,O=C1OC(c2ccccc2I)=N/C1=C\c1cccc([N+](=O)[O-])c1,-4%
5,Cc1cc(C)cc(N2C(=O)NC(=O)/C(=C\c3ccsc3)C2=O)c1,-7.8%
6,CC1(C)Oc2ccc3ccc(=O)oc3c2/C(=C/N2CCOCC2)C1=O,-5.9%
7,CC(=O)C1=C(O)C(=O)N(C)C1c1ccccc1[N+](=O)[O-] (centres undefined),2.8%
8,CC(C)(C)c1ccc(C2/C(=C(\O)c3ccc(F)cc3)C(=O)C(=O)N2c2nncs2)cc1 (centres undefined),11.3%
9,CCC1=NN2C(=N)/C(=C/c3ccc(-c4ccc([N+](=O)[O-])cc4C)o3)C(=O)N=C2S1,14%
10,CCOn1c(=O)c(C)[n+]([O-])c2ccccc21,14.9%
11,COc1ccc(/C=C2/SC(=O)N(CNc3ccc(Br)cc3C)C2=O)cc1,4.5%
12,Cc1ccccc1/[N+]([O-])=C/c1cccs1,0.1%
13,COc1ccc(/C=C/C(=O)Nc2ccc(Br)cc2C(=O)c2cc(OC)c(OC)c(OC)c2)cc1OC,1.6%
14,CCCCOC(=O)c1sc2nc(N)c(C#N)c(-c3ccc(OC)c(OC)c3)c2c1N,167%
15,COc1ccc(OCC(O)CN(C)S(=O)(=O)O)cc1 (centres undefined),-6.7%
16,C=CCc1cccc2cc(C(=O)Nc3ccc(CC)cc3)c(=O)oc12,8.6%
17,Cc1ccc(/C=C2\SC(N3CCC(C)CC3)=NC2=O)cc1,-15%
18,Cc1ccc(S(=O)(=O)NN2C(=O)/C(=C/c3ccc(F)cc3)SC2=S)cc1,2%
19,Cc1cc(N2C(=O)NC(=O)/C(=C\c3cn(C)c4ccccc34)C2=O)ccc1Br,126%
20,O=C(c1ccccc1)N1CCCC2CCCCC21 (centres undefined),1.6%
21,CC(C)(C)C(=O)Nc1cccc(C(=O)NCc2ccc(CNC(=O)c3cccc(NC(=O)C(C)(C)C)c3)cc2)c1,9.9%
22,O=C1NC(=S)N/C1=C/c1ccc(N2CCOCC2)cc1,94.5%
23,CCc1cc(C)cc(OCCn2cc(C=C3C(=O)NC(=S)NC3=O)c3ccccc32)c1,14.7%

row,Structure (SMILES),displacement
1,COc1ccc(Cc2nnc(NC(=O)Nc3ccccc3)s2)cc1,11.9%
2,COc1ccc(C2C(C(C)=O)=C(O)C(=O)N2c2nc3ccccc3s2)cc1OC (centres undefined),-10.4%
3,COC(=O)c1cc(C(=O)Nc2ncccc2C)cc([N+](=O)[O-])c1,55.2%
4,O=c1[nH]c(=O)n(-c2ccccc2)c(O)c1C(c1cccnc1)c1c(O)n(-c2ccccc2)c(=O)[nH]c1=O,-5%
5,C=C1CC(C)OC(c2ccccc2O)C1 (centres undefined),-4.4%
6,O=c1[nH]c2ccc(Cl)cc2c(-c2ccccc2)c1N1CCOCC1,-27.7%
7,COc1cc(/C=C(\C#N)c2ccc([N+](=O)[O-])cc2)c(OC)cc1Br,14.7%
8,COc1cc(C=O)ccc1OC(C)c1ccccc1 (centres undefined),1.1%
9,CC(C)c1ccc(/C=C2\SC(=S)N(Cc3ccccc3)C2=O)cc1,2.6%
10,COc1cc(C(=O)c2cc(Br)ccc2NC(=O)COc2ccc(C)cc2)cc(OC)c1OC,17.2%
11,COc1cc(/C=C/C(=O)c2c(C)cc(C)[nH]c2=O)cc(OC)c1OC,8.5%
12,CCCCNc1cc(=O)n(C)c(=O)n1C,6.5%
13,CCOc1ccc(/C=C2\SC(=S)N(CCC(=O)N3CCOCC3)C2=O)cc1,100%
14,CCCOc1ccc(/C=C2N=C(/C=C/c3ccccc3)OC/2=O)cc1OC,166%
15,COc1ccc2c(c1OC)C(=O)OC2Nc1ccccc1Br (centres undefined),-5.8%
16,COc1ccc(N2C(=O)Cn3c2nc2c3c(=O)n(C)c(=O)n2C)cc1,61.6%
17,COc1ccc(NC(=O)CCN2C(=O)/C(=C/c3ccc(F)cc3)SC2=S)cc1,12.3%
18,COc1ccc(NC(=O)c2ccc(N(Cc3ccc(Cl)cc3)S(C)(=O)=O)cc2)c(OC)c1,26.7%
19,COC(=O)C1=C(C)N=c2s/c(=C/c3ccc(F)cc3)c(=O)n2C1c1ccc(OC)cc1 (centres undefined),5.7%
20,O=C(/C=C/c1ccc(-c2ccc(Cl)cc2)o1)c1ccccc1,41.8%
21,O=C1/C(=C\Nc2ccccc2O)CCc2ccccc21,3.8%
22,Cc1ccc(N(CC(=O)O)S(=O)(=O)c2ccc(F)cc2)cc1,8.4%
23,O=C(NN1C(=O)/C(=C\c2ccccn2)SC1=S)c1ccccc1,-15.1%

row,Structure (SMILES),displacement
1,COc1ccc(C2=NN(C(=O)CCC(=O)O)C(c3ccccc3F)C2)cc1 (centres undefined),12.3%
2,COc1ccc(Br)cc1C(=O)Nc1cccc(-c2nc3ncccc3o2)c1C,-3.8%
3,COc1ccccc1/C=C1/C(=O)NC(=O)N(c2ccccc2OC)C1=O,-2.3%
4,O=c1[nH]c(=O)n(-c2ccccc2Cl)c(O)c1C=Nc1ccc(Cl)cc1,18.6%
5,CCc1c(C)nc(N)nc1N1CCCC1,13.1%
6,N#CC(C#N)=Cc1ccc(-c2cc(Cl)ccc2Cl)o1,93.5%
7,COc1ccccc1NC(=O)CCN1C(=O)S/C(=C/c2ccc(OC)c(OC)c2)C1=O,34.6%
8,N/C(=N\c1nc2ccccc2o1)NC(=O)c1ccccc1,-10.3%
9,N/C(Cc1cccc2ccccc12)=N\OC(=O)c1cccs1,98.4%
10,Cc1ccsc1/C=c1\sc2nc3ccccc3n2c1=O,-8.5%
11,C/C(=N\N=C1\NC(=O)C(CC(=O)NCc2ccccc2)S1)C(C)C (centres undefined),0.3%
12,COc1ccc(/C=C2\N=C(c3ccccc3I)OC2=O)cc1,-2.3%
13,COc1ccc(/C=C2\C(=O)NC(=O)N(c3ccc(F)cc3)C2=O)cc1OC,-27.7%
14,CN(C)CCCNC(=O)c1ccc(N(C)S(=O)(=O)c2ccccc2)cc1,-13.4%
15,CC1(C)Cc2ccccc2C(/C(=N\O)C(=O)c2ccccc2)=N1,13.1%
16,CCOC(=O)C1=C(O)/C(=C/c2ccc(N(C)C)cc2)SC1=Nc1ccc(F)cc1,142%
17,COc1ccc(-c2ccc(/C=C/C(=O)c3ccc(C)cc3)o2)cc1,91.1%
18,O=C1NC(=Nc2ccc(F)cc2)S/C1=C/c1ccc(Br)cc1,8%
19,C=CCOc1ccc(/C=C2\SC(=S)N(c3ccc(OC)cc3)C2=O)cc1OC,6.7%
20,COc1ccccc1/C=C1/SC(=S)N(Cc2ccccc2)C1=O,16.7%
21,O=C1CSC(c2cn(-c3ccccc3)nc2-c2ccc(Cl)cc2)N1Cc1ccccc1 (centres undefined),-6.5%
22,O=S(=O)(c1cccc2ccccc12)n1cnc2ccccc21,6.3%
23,COc1cc(/C=C2\C(=O)NC(=O)N(c3ccc(Cl)cc3)C2=O)cc(Cl)c1OC,-2.2%

row,Structure (SMILES),displacement
1,CC(=O)NC1=NC(=O)/C(=C\c2ccc(-c3ccc(C(=O)O)cc3)o2)S1,-27%
2,COc1ccc(NC(=O)c2ccccc2NC(=O)c2ccc(C)cc2)cc1,-10.2%
3,O=S(=O)(O)c1nc2ccccc2n1-c1ccccc1,-9.1%
4,CCOc1cc(C=C2C(=O)NC(=O)NC2=O)ccc1OCc1ccccc1,33.7%
5,CCN1CCN(Cc2c(O)ccc3ccccc23)CC1,13.6%
6,O=C(Cc1ccccc1)Nc1ccc(Cl)c(-c2nc3ncccc3o2)c1,7.3%
7,O=C(Nc1ccccc1C(=O)N=Nc1c(O)[nH]c2ccc([N+](=O)[O-])cc12)c1ccccc1,-1.3%
8,O=C1C(=Cc2ccc(OCc3ccc(F)cc3)c(Br)c2)C(=O)c2ccccc21,19.1%
9,Cc1ccc(N=C2NC(=O)/C(=C\c3ccc(C)o3)S2)cc1,-9.8%
10,O=C1CC(N2CCC(O)CC2)C(=O)N1c1ccc(Cl)cc1 (centres undefined),-4.9%
11,Cc1c(Cc2ccccc2)sc(NC(=O)c2ccc([N+](=O)[O-])cc2)c1C(N)=O,65.7%
12,Clc1ccccc1-c1nnc(-c2ccc(-c3ccccc3)cc2)o1,5.2%
13,O=C(N(c1cccc(C(F)(F)F)c1)C1C=CS(=O)(=O)C1)C(F)(F)F (centres undefined),14.6%
14,O=C(NCC1CCCO1)c1ccc(S(=O)(=O)N2CCCCC2)cc1 (centres undefined),-4.5%
15,CCN1C(=O)c2cccc3c(NC(=O)c4ccc(Cl)s4)ccc1c23,11.6%
16,COc1cc(/C=C(\C#N)c2nc3ccccc3[nH]2)ccc1OCC(=O)O,43.5%
17,CCOC(=O)c1ccc(-c2ccc(/C=C3/SC(=S)N(CC(=O)O)C3=O)o2)cc1,-83.7%
18,Cc1cc(C)cc(N=CC2=C(O)CC(c3ccccc3)CC2=O)c1 (centres undefined),84.1%
19,CCc1ccccc1NC(=O)c1c(NC(=O)c2ccccc2)sc2c1CCC2,-15.6%
20,COc1cc(C=O)ccc1Oc1ccc([N+](=O)[O-])cc1,5%
21,CC(=O)N1N=C2CC(C)(C)OCC2C1c1ccccc1 (centres undefined),12%
22,COc1ccc(C(=O)NNC(=O)c2cccc(C)c2)c(OC)c1,3.3%

# From PubChem BioAssay AID1240 (Sanford-Burnham Center for Chemical Genomics, 2008)
